Data taken from PubChem BioAssay AID624330 (Southern Research Specialized Biocontainment Screening …, 2012).
In all, about 340,000 compounds went through this assay and about 2,100 (0.62%) were called active.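 How the source made its calls: active means first-screen hits whose inhibition reached a set limit at any dose in the follow-up dose series; inconclusive means inhibition above the set first-screen limit but never retested; inactive means the rest.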 Not all results are given here. Potency and affinity values are given separately.

Target: Rac GTPase-activating protein 1 (Homo sapiens) (UniProt Q9H0H5)
Sequence (Q9H0H5 whole entry, looked up): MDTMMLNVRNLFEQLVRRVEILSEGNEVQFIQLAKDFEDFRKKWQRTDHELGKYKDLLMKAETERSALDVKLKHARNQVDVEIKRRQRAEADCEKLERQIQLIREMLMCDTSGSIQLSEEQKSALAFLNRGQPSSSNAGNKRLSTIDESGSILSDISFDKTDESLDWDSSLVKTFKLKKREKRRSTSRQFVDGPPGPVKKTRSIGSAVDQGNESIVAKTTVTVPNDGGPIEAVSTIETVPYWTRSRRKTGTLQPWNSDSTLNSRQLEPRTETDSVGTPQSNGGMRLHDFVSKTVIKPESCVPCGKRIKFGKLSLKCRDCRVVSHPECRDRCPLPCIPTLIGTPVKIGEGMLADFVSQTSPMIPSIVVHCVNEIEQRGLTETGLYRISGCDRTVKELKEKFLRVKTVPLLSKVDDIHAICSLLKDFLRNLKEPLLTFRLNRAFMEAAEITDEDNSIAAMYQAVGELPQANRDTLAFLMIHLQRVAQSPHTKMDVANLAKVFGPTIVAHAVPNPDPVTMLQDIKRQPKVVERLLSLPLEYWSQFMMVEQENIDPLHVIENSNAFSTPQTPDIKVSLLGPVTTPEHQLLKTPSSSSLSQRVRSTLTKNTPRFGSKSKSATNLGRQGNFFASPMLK
Assay: MgcRacGAP GTPase-activating activity inhibitors, confirmation, biochemical, ADP Hunter fluorescence, primary and confirmatory (AID 624330);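 further: fluorescence reports GDP produced by GAP-driven GTP hydrolysis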
Details: MgcRacGAP-stimulated Rac1 GTP hydrolysis, at 30 µM, active compounds read high, GST-tagged Rac1 F28L mutant substrate

inhibition, inactive:
CC(=O)Nc1ccc(S(=O)(=O)NNC(=O)c2cccc([N+](=O)[O-])c2)cc1 5.98%
COc1ccccc1NC(=O)CCC(=O)c1ccc(-c2ccccc2)cc1 -5.2%
CCc1ccc(NC(=O)C(=O)NCCOc2ccccc2Cl)cc1 -2.71%
Cc1ccccc1C(=O)c1cccn1CC(=O)NC1CCCC(C)C1C (configuration not stated) -36.1%
NC(=O)C1(N2CCCCC2)CCN(Cc2ccc(Br)cc2)CC1 -3.42%
CC1CCN(CCOCCOc2ccc(Br)cc2Cl)CC1 5.16%
Cc1ccc(OCCOCCN2CCCC2)c(Br)c1 31.4%
CC(C)(C)c1ccccc1OCCOCCN1CCCCCC1 -5.46%
Clc1cc(Br)ccc1OCCN1CCOCC1 24.7%
Cc1cc(Cl)c(OCCOCCN2CCC(C)CC2)c(Br)c1 21.9%
Cc1cc(C)c(OCCOCCN2CCN(C)CC2)c(Cl)c1 22.7%
Cc1ccc(C(C)(C)C)c(OCCOCCN2CCCC2)c1 24.1%
CC1CCCN(CCOCCOc2ccc(Br)cc2Cl)C1 (configuration not stated) 30.6%
Cc1cccc(/C(N)=N/OC(=O)Cc2cccs2)c1 2.9%
Cn1c(=O)c2c(nc(Oc3ccc(-c4ccccc4)cc3)n2C)n(C)c1=O 12.2%
COc1ccc(C(=O)Oc2c(OC)cc(C(=S)N3CCOCC3)cc2OC)cc1 4.31%
Cc1cc(Br)ccc1OCCCCN1CCC(C)CC1 9.17%
Cc1ccc(OCCCCN2CCC(C)CC2)c(Br)c1 17%
C[C@@H]1CN([C@@H](C)CO)C(=O)CCCn2nncc2CO[C@@H]1CN(C)S(C)(=O)=O 12%
COCc1ccc(C(=O)N2CCCCC2C(=O)Nc2ccc(-n3nc(C)cc3C)cc2)o1 (configuration not stated) 7.88%
O=C(NCCCNC(=O)c1ccco1)c1ccc(Cl)c(Cl)c1 0%
CCOc1ccc(N=CC2=C(O)CC(C)(C)CC2=O)cc1 6.9%
CC1(C)CC(=O)C(C=Nc2ccncc2)=C(O)C1 6.33%
CC1(C)CC(=O)C(C=Nc2ccccc2)=C(O)C1 2.7%
COc1ccc(N=CC2=C(O)CC(C)(C)CC2=O)cc1 9.7%
O=C1CCCC(O)=C1C=Nc1cccc(C(F)(F)F)c1 11.5%
COc1ccc(N=CC2=C(O)CCCC2=O)cc1 13.3%
O=C1CC(c2ccccc2)CC(O)=C1C=Nc1ccc(Cl)cc1 (configuration not stated) 2.18%
O=C1CC(c2ccccc2)CC(O)=C1C=Nc1ccccc1O (configuration not stated) 4.93%
Cc1ccc(CN2CCN(/N=C/c3ccc(C)s3)CC2)c(C)c1 4.97%
COc1ccc(Nc2nnc(SCC(=O)NC3CCS(=O)(=O)C3)s2)cc1 (configuration not stated) 4.04%
O=C(CN1C(=O)NC2(CCCCCC2)C1=O)N1CCN(S(=O)(=O)c2ccccc2)CC1 0.28%
CC(=O)NC1C(=O)N(CC(C)C)c2ccccc21 (configuration not stated) 4.92%
CCCc1ccc2c(N)c(C#N)sc2n1 1.65%
Cc1ccccc1C(=O)N(CC(=O)Nc1sc(C)c(C)c1C(N)=O)C1CCCC1 -20.9%
CCOc1ccc(NC(=O)N(CCC(C)C)C2CCN(C(C)=O)CC2)cc1 4.34%
Nc1ccc2c3c(cccc13)C(=O)N(c1ccccc1)C2=O 5.87%
CCN1C(=O)c2cccc3c(N)ccc(c23)C1=O 7.37%
Cc1ncoc1C(=O)N1CCCC(C(=O)Nc2cccc(-c3ccc(F)cc3)c2)C1 (configuration not stated) -3.84%
CCCc1cc(C(=O)OC)c2ccccc2n1 5.2%
O=C(COC(=O)C1CCC(=O)N1)Nc1ccc(Br)cc1 (configuration not stated) 15.9%
COc1ccc(CCNC(C(=O)Nc2cc(C)cc(C)c2)c2ccccc2)cc1 (configuration not stated) 2.32%
Cc1cc(C)cc(NC(=O)C(NCC2CCCO2)c2ccccc2)c1 (configuration not stated) 20.5%
CCC1(C)CC(CCN(Cc2ccco2)C(C)=O)(c2ccccc2)CCO1 (configuration not stated) 6.02%
CCOC(=O)N1CCC(N2C(=O)c3ccc(C(=O)NCc4ccc(F)cc4)cc3C2=O)CC1 -5.85%
CC(=O)c1c(C)[nH]c(C(=O)OCC(=O)Nc2ccc3[nH]c(=O)[nH]c3c2)c1C 9.39%
O=S(=O)(Cc1ccccc1)Nc1ccc(F)cc1 8.87%
CCC1=Nc2cc(C(=O)O)ccc2Sc2ccccc21 -0.29%
CC1=Nc2cc(C(=O)O)ccc2Sc2ccc(C)cc21 -10.1%
CC1=Nc2cc(C(=O)NCCCOC(C)C)ccc2Sc2ccc(C)cc21 7.38%
CCOC(=O)N1CCC(NC(=O)c2ccc3c(c2)N=C(C)c2ccccc2S3)CC1 4.04%
Cc1cccc(N(C(=O)CNC(=O)c2ccco2)C(C(=O)NC2CCCC2)c2cccnc2)c1C (configuration not stated) 5.36%
Cc1ccccc1OCC1Cn2c(nc3c2c(=O)[nH]c(=O)n3C)O1 (configuration not stated) 2.68%
Cc1c(N2C(=O)/C(=C/c3ccc(N(C)C)cc3)N(C)C2=S)c(=O)n(-c2ccccc2)n1C 27.2%
Cc1c(N=Cc2cc3c(cc2Cl)OCO3)c(=O)n(-c2ccccc2)n1C 4.04%
COC(=O)/C(N=Nc1c(C)n(C)n(-c2ccccc2)c1=O)=C(\C)O 6.21%
CN1C(=S)N(c2cccnc2)C(=O)/C1=C\c1ccc(N(C)C)cc1 12.2%
CC(=O)/C(N=Nc1c(C)n(C)n(-c2ccccc2)c1=O)=C(\C)O 0.69%
Cc1c(O)c(=O)n(-c2ccccc2)n1C 2.13%
Cc1c(NC(=S)N/N=C/c2ccc(Br)cc2)c(=O)n(-c2ccccc2)n1C 9.41%
Cc1c(NC(=S)N/N=C/c2cccc(O)c2)c(=O)n(-c2ccccc2)n1C 12.8%
O=C(Nc1cccc(-c2cccc(F)c2)c1)C1CCN(Cc2ccco2)CC1 7.74%
